PubChem BioAssay (EPA / NIEHS)
Inconclusive results are not listed. The source made the active and inactive calls. The calls were made as follows, unless noted: active = hit-call score of the fitted dose curve at least 0.9, where 1 is the maximum; inactive = score below 0.9.

How the values were obtained:
[1] = target: Estrogen receptor (Homo sapiens) (UniProt P03372); experiment: ATG_ERa_TRANS: Attagene TRANS-FACTORIAL HepG2 Assay for human Estrogen Receptor alpha (ERa) (AID 2282970; active = hit-call score of the fitted dose curve at least 0.9, where 1 is the maximum); conditions: HepG2 Attagene TRANS ERa GAL4 reporter, mRNA
Chain of Estrogen receptor (Homo sapiens) (P03372 whole entry, looked up, the tested form may be a part): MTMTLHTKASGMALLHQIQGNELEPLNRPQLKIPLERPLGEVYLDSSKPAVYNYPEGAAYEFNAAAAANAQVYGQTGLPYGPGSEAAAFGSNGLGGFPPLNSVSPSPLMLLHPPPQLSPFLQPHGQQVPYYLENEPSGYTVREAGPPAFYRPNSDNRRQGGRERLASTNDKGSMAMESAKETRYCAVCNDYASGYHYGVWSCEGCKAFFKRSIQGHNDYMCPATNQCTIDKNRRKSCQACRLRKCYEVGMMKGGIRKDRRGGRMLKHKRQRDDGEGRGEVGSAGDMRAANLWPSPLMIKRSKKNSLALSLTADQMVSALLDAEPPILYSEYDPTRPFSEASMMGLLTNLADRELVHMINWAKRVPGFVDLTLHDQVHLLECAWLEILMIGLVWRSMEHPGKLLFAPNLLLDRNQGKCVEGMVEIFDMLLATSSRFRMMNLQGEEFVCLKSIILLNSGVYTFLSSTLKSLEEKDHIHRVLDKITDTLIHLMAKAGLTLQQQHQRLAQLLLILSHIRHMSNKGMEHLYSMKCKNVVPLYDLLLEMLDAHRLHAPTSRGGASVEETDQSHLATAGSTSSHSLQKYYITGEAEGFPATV
In short: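 HepG2 cells transiently transfected with multiplexed GAL4-UAS reporter units read out chimeric NR-Gal4 activity. After 24 h compound exposure, reporter mRNA was quantified by RT-PCR, 6-FAM labeling, HpaI digestion and capillary electrophoresis, relative to DMSO.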

[2] = read-out: Vascular endothelial growth factor receptor 2 (Homo sapiens) (UniProt P35968); experiment: BSK_4H_VEGFRII: BioMAP Diversity Plus: 4H Assay for Vascular endothelial growth factor receptor 2 (VEGFR2) Biomarker Activity (AID 2283031); conditions: primary human endothelial cells (HUVEC); actives raise or lower the signal;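 also: cell-surface VEGFR2 protein level quantified by ELISA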
In short: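 Primary human umbilical vein endothelial cells (4H system), 24 h exposure; cell-surface VEGFR2 measured by ELISA. Bidirectional fitting versus DMSO; cytotoxicity checked in parallel by SRB total-protein staining.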

[3] = read-out: Human Leukocyte Antigen - DR isotype (HLADR), HLA-DRA (gene 3122); experiment: BSK_BE3C_HLADR: BioMAP Diversity Plus: BE3C Assay for Human Leukocyte Antigen - DR isotype (HLADR) Biomarker Activity (AID 2283032); conditions: primary human bronchial epithelial cells; actives raise or lower the signal
In short: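 Signal came from an ELISA for HLA-DR in human bronchial epithelial primary cells harvested 24 h after treatment; gain- and loss-of-signal fitting used DMSO controls as reference.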

[4] = read-out: Interleukin-8 (IL8), CXCL8 (gene 3576); experiment: BSK_CASM3C_IL8: BioMAP Diversity Plus: CASM3C Assay for Interleukin-8 (IL8) Biomarker Activity (AID 2283042); conditions: primary human coronary artery smooth muscle cells; actives raise or lower the signal
[5] = read-out: Low-density lipoprotein receptor (LDLR), LDLR (gene 3949); experiment: BSK_CASM3C_LDLR: BioMAP Diversity Plus: CASM3C Assay for Low-density lipoprotein receptor (LDLR) Biomarker Activity (AID 2283045); conditions: primary human coronary artery smooth muscle cells; actives raise or lower the signal;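 also: LDLR protein level on the cell surface quantified by ELISA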
[6] = read-out: E-selectin (Homo sapiens) (UniProt P16581); experiment: BSK_LPS_Eselectin: BioMAP Diversity Plus: LPS Assay for Eselectin Biomarker Activity (AID 2283077); conditions: primary human HUVEC with PBMC; actives raise or lower the signal
In short: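 Human umbilical vein endothelial cells co-cultured with PBMC under LPS stimulation; cell-surface E-selectin measured by ELISA 24 h after dosing. Change in either direction versus DMSO, with SRB total-protein staining in parallel cultures for cytotoxicity.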

[7] = read-out: Interleukin-8 (IL8), CXCL8 (gene 3576); experiment: BSK_LPS_IL8: BioMAP Diversity Plus: LPS Assay for Interleukin-8 (IL8) Biomarker Activity (AID 2283078); conditions: primary human HUVEC with PBMC; actives raise or lower the signal
In short: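 Human umbilical vein endothelial cells co-cultured with PBMC, LPS-stimulated, exposed to compound for 24 h. IL-8 quantified by ELISA; fitted in both directions against DMSO, with SRB total-protein staining of parallel cultures for cytotoxicity.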

[8] = BSK_LPS_SRB: Viability Assessment in the BioMAP Diversity Plus: LPS Assay (AID 2283079); conditions: primary human HUVEC with PBMC;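 also: total protein by sulforhodamine B absorbance as a cytotoxicity measure; measured one day after compound addition; fitted in both directions against DMSO so loss or gain of signal counts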
In short: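 Co-culture of human umbilical vein endothelial cells and PBMC, read 24 h after dosing. Total protein by 0.1% SRB staining after 10% TCA fixation, absorbance at 560 nm; bidirectional fit against DMSO.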

[9] = read-out: Monocyte Chemoattractant Protein-1 (MCP1), CCL2 (gene 6347); experiment: BSK_LPS_MCP1: BioMAP Diversity Plus: LPS Assay for Monocyte Chemoattractant Protein-1 (MCP1) Biomarker Activity (AID 2283081); conditions: primary human HUVEC with PBMC; actives raise or lower the signal;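 as to AC50: secreted MCP-1 protein quantified by ELISA in culture supernatant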
In short: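 Human umbilical vein endothelial cells co-cultured with PBMC, LPS-stimulated; secreted MCP-1 measured by ELISA 24 h after compound addition. Bidirectional curve fitting against DMSO baseline; SRB total-protein staining in parallel cultures for cytotoxicity.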

[10] = read-out: Macrophage colony-stimulating factor (MCSF), CSF1 (gene 1435); experiment: BSK_LPS_MCSF: BioMAP Diversity Plus: LPS Assay for Macrophage colony-stimulating factor (MCSF) Biomarker Activity (AID 2283083); conditions: primary human HUVEC with PBMC; actives raise or lower the signal
In short: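 HUVEC–PBMC co-culture, M-CSF measured by ELISA 24 h after chemical dosing. Fitted in both directions relative to DMSO as negative control; overt cytotoxicity assessed by SRB total-protein staining in parallel cultures.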

[11] = read-out: Tissue Factor, F3 (gene 2152); experiment: BSK_LPS_TissueFactor: BioMAP Diversity Plus: LPS Assay for Tissue Factor Biomarker Activity (AID 2283084); conditions: primary human HUVEC with PBMC; actives raise or lower the signal
In short: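 Human umbilical vein endothelial cells co-cultured with PBMC were dosed with compound. Cell-surface CD142 was measured by ELISA 24 h later. Activity was fitted bidirectionally against DMSO, with SRB total-protein staining in parallel cultures for cytotoxicity.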

[12] = read-out: Tumor necrosis factor (Homo sapiens) (UniProt P01375); experiment: BSK_LPS_TNFa: BioMAP Diversity Plus: LPS Assay for Tumour Necrosis Factor alpha (TNFa) Biomarker Activity (AID 2283085); conditions: primary human HUVEC with PBMC; actives raise or lower the signal
In short: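 Primary human vascular co-culture of HUVEC and PBMC; TNFa ELISA 24 h after treatment, analysed as increase or decrease relative to DMSO control.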

[13] = read-out: Vascular cell adhesion molecule 1 (VCAM1), VCAM1 (gene 7412); experiment: BSK_LPS_VCAM1: BioMAP Diversity Plus: LPS Assay for Vascular cell adhesion molecule 1 (VCAM1) Biomarker Activity (AID 2283086); conditions: primary human HUVEC with PBMC; actives raise or lower the signal
In short: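 Primary human vascular co-culture (umbilical vein endothelium plus PBMC) stimulated with LPS received chemical; 24 h later VCAM-1 was read by ELISA. Overt cytotoxicity was assessed by sulforhodamine B staining of parallel cultures at the same time point.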

[14] = read-out: CD40, CD40 (gene 958); experiment: BSK_SAg_CD40: BioMAP Diversity Plus: SAg Assay for CD40 Biomarker Activity (AID 2283088); conditions: primary human HUVEC with PBMC; actives raise or lower the signal
In short: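 HUVEC plus PBMC co-culture, superantigen-activated, with CD40 read by ELISA 24 h after dosing. Curves fitted in both directions against DMSO. Overt cytotoxicity checked by parallel SRB total-protein staining.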

[15] = read-out: CD69, CD69 (gene 969); experiment: BSK_SAg_CD69: BioMAP Diversity Plus: SAg Assay for CD69 Biomarker Activity (AID 2283089); conditions: primary human HUVEC with PBMC; actives raise or lower the signal;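 also: cell surface CD69 protein quantified by ELISA with fluorescence detection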
In short: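 Endothelial/PBMC co-culture; chemical added; 24 h incubation; CD69 ELISA with fluorescence detection; bidirectional fit vs DMSO.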

[16] = read-out: Monocyte Chemoattractant Protein-1 (MCP1), CCL2 (gene 6347); experiment: BSK_SAg_MCP1: BioMAP Diversity Plus: SAg Assay for Monocyte Chemoattractant Protein-1 (MCP1) Biomarker Activity (AID 2283090); conditions: primary human HUVEC with PBMC; actives raise or lower the signal
In short: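 MCP-1 levels in the endothelial–PBMC SAg co-culture were quantified by ELISA at 24 h post-dosing; both increases and decreases versus DMSO scored. Cytotoxicity monitored by SRB total protein in parallel cultures.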

[17] = read-out: E-selectin (Homo sapiens) (UniProt P16581); experiment: BSK_SAg_Eselectin: BioMAP Diversity Plus: SAg Assay for Eselectin Biomarker Activity (AID 2283091); conditions: primary human HUVEC with PBMC; actives raise or lower the signal
In short: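 Human umbilical vein endothelial cells co-cultured with peripheral blood mononuclear cells, SAg system. E-selectin is measured by ELISA 24 h after dosing and fitted bidirectionally against DMSO. Cytotoxicity is checked by SRB staining of parallel cultures.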

[18] = read-out: Monokine induced gamma interferon (MIG), CXCL9 (gene 4283); experiment: BSK_SAg_MIG: BioMAP Diversity Plus: SAg Assay for Monokine induced gamma interferon (MIG) Biomarker Activity (AID 2283092); conditions: primary human HUVEC with PBMC; actives raise or lower the signal
In short: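 Measures CXCL9 protein by ELISA in a human vascular primary-cell co-culture (umbilical vein endothelium with PBMC) 24 h after chemical addition. Activity is scored up or down from the DMSO control.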

[19] = BSK_SAg_PBMCCytotoxicity: PBMC Cytotoxicity Assessment in the BioMAP Diversity Plus: SAg Assay (AID 2283093); conditions: primary human HUVEC with PBMC;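 also: PBMC superantigen activated with SEB plus TSST-1 one hour after compound addition; PBMC viability measured as Alamar Blue reduction fluorescence at 546/580 nm; fitted both ways against DMSO so a hit may be loss or gain of signal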
In short: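 Human umbilical vein endothelial cells co-cultured with PBMC; PBMC (75,000/well) pre-treated with compound 1 h, then activated with SEB and TSST-1 (20 ng/mL final each) for 90 h. Alamar Blue added 6 h, fluorescence 546/580 nm; bidirectional fit versus DMSO.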

[20] = read-out: Urokinase-type plasminogen activator receptor (uPAR), PLAUR (gene 5329); experiment: BSK_CASM3C_uPAR: BioMAP Diversity Plus: CASM3C Assay for Urokinase-type plasminogen activator receptor (uPAR) Biomarker Activity (AID 2283054); conditions: primary human coronary artery smooth muscle cells; actives raise or lower the signal;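 also: cell-surface uPAR protein level quantified by ELISA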

Measured: AC50

Chain of E-selectin (Homo sapiens) (P16581 whole entry, looked up): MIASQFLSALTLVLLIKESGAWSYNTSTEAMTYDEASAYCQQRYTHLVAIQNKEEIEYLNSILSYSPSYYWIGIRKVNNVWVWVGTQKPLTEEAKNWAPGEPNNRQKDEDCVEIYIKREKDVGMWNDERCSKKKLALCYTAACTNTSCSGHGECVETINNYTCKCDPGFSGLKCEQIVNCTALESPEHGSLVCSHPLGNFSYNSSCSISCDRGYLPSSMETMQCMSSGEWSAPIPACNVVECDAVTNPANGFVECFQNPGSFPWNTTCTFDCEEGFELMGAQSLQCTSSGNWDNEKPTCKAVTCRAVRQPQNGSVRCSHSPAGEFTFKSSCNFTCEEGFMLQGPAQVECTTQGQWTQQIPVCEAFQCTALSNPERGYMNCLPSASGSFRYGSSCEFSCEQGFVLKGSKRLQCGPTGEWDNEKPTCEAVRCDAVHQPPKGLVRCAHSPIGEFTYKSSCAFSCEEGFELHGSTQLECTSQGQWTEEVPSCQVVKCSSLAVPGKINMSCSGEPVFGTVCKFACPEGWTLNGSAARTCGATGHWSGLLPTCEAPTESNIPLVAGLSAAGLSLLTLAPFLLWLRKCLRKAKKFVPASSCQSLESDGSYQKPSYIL
Chain of Tumor necrosis factor (Homo sapiens) (P01375 whole entry, looked up): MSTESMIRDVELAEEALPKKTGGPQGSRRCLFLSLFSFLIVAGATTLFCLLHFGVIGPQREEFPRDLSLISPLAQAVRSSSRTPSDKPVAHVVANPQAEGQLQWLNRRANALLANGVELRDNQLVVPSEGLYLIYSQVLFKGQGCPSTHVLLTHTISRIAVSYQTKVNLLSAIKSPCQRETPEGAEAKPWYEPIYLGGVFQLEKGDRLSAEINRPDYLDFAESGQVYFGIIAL

CCCCOP(=O)(O)OCCCC
inactive: [1]

C[N+](C)=CCl
inactive: [1]

CCCC=NO
inactive: [1]

CCC(C)c1cc([N+](=O)[O-])cc([N+](=O)[O-])c1OC(=O)C=C(C)C (stereo unspecified)
active: [2] 8.71 µM | [3] 11.8 µM | [4] 9.2 µM | [5] 31.2 µM | [6] 13.3 µM | [7] 20 µM | [8] 13.3 µM | [9] 13.4 µM | [10] 13 µM | [11] 33.5 µM | [12] 34.5 µM | [13] 20 µM | [14] 7.96 µM | [15] 8.09 µM | [16] 12.6 µM | [17] 8.28 µM | [18] 35 µM | [19] 28.2 µM

COc1cc(OC)c(OC)cc1C=O
inactive: [1]

CCCCCCCCCCCC#N
active: [2] 20.6 µM | [6] 31.5 µM | [7] 29 µM | [10] 38 µM | [11] 24.1 µM | [12] 36.4 µM | [13] 33.6 µM | [14] 27.7 µM | [15] 33.7 µM | [16] 33 µM | [17] 31.3 µM | [19] 32 µM
inactive: [3] | [4] | [5] | [20] | [8] | [9] | [18]
